From PMC4552634, “A New Set of Chemical Starting Points with Plasmodium falciparum Transmission-Blocking Potential for Antimalarial Drug Discovery” (PLoS ONE, 2015)
Like-named read-outs stand apart in the source and are kept apart here. The campaign covered roughly 13,000 compounds. About 3,200 (25%) showed an effect of 50% or more. The list shows a part of the results.

Test system: P. falciparum stage V gametocytes
Design: BacTiter-Glo ATP luminescence viability of purified stage V gametocytes in 384-well plates, per cent inhibition versus DMSO
Conditions: 48 h, 5 µM, inhibitor

Row | SMILES | % Inhibition [%] | % Inhibition (% Inhibition) [%]
1 | CC(C)N1CCN(c2ccc(OCCCCN3CCN(c4cccc(Cl)c4Cl)CC3)cc2Cl)CC1 [TCMDC-136639] | -87.47 | –
2 | COc1ccccc1N1CCN(c2cccc3c2nc(-c2cncc(C#N)c2)n3CCNCc2ccccc2)CC1 [TCMDC-133412] | -37.42 | –
3 | N#Cc1ccc2[nH]cc(CN3CCC4(CC3)CN(CCNCc3ccccc3)C(=O)CO4)c2c1 [TCMDC-136734] | -19.1 | –
4 | CC(=NNc1nc2ccccc2s1)c1ccccn1 [TCMDC-124267] | 64.52 | –
5 | COC(=O)c1cccc(CNCc2ccc(-c3cccc(-c4nc5cc(C(F)(F)F)ccc5[nH]4)c3)cc2)c1.O=C(O)C(F)(F)F [TCMDC-132947] | -37.36 | –
6 | CCNc1cc(C(=O)N[C@@H](Cc2ccccc2)[C@H](O)CNC23CCC(CC2)CC3)cc(N2CCCCS2(=O)=O)c1 [TCMDC-135390] | 43.97 | –
7 | Nc1nc(N)c2c(Cl)c(N3CCOCC3)ccc2n1 [TCMDC-137868] | -6.497 | –
8 | CC(=O)c1ccc2c(c1)CCN(CCC1CCC(NC(=O)c3cc4ccccc4[nH]3)CC1)CC2 (centres unmarked) [TCMDC-139776] | -25.73 | –
9 | CCCCC/C=C/C(=O)NC1CCC(CN2CCC(c3c[nH]c4ccccc34)CC2)CC1 (centres unmarked) [TCMDC-139709] | 109.3 | –
10 | O=C(Nc1ccc(F)cc1)c1ccc(C(=O)NC2CCN(CC3CCCCC3)CC2)cc1 [TCMDC-136749] | -13.8 | –
11 | Cc1cccc(-c2nc(Nc3ccncc3)c3cc(N(C)C)ccc3n2)n1 [TCMDC-135308] | 101.1 | –
12 | CCCC(C)n1ccc2c3c(N)nc(N)nc3ccc21 (stereo not drawn) [TCMDC-137964] | -7.389 | –
13 | O=C(NCCc1cccc(Cl)c1Cl)c1cnc(N2CCN(c3ccncc3)CC2)c(Cl)c1 [TCMDC-134597] | -18.32 | –
14 | CC[C@H]1CN2CC[C@@H]1C[C@H]2[C@H](O)c1cc(N2CCCC(C)(C)C2)nc2ccc(OC)cc12 [TCMDC-141423] | 67.35 | –
15 | Cc1cccc2[nH]c(-c3cccc(-c4ccc(NC(=O)C(C)CN(C)C)cc4)c3)nc12 (stereo not drawn) [TCMDC-137111] | 95.4 | –
16 | CN1CCN(c2ccnc3ccc(NC(=O)Cc4ccc(-c5ccncc5)c5ccccc45)cc23)CC1 [TCMDC-139256] | 19.54 | –
17 | Cc1csc(NC(=O)c2cn(-c3ccccc3)nc2-c2cccs2)n1 [TCMDC-124531] | 15.91 | –
18 | CCOc1cc(CC)ccc1C1CCN(CCN2CCC(NC(=O)c3ccc(-c4ccc(C(C)=O)cc4)cc3)CC2)CC1 [TCMDC-138882] | -11.21 | –
19 | CN1CCC(C(=O)Nc2cccc(-c3cccc(-c4nc5ccc(F)cc5[nH]4)c3)c2)CC1 [TCMDC-132181] | 91.35 | –
20 | COCCOc1ccc(C(F)(F)F)cc1NC(=O)Cc1c(F)cccc1Cl [TCMDC-125025] | -70.46 | –
21 | CCCC(C)Nc1nc(C)cc(N[C@@H](CC(C)C)C(=O)NCc2cccc(F)c2)n1 (some centres unmarked) [TCMDC-134768] | -55.2 | –
22 | CCC1CN2CCc3c([nH]c4ccccc34)C2CC1CC1=NCCc2c1[nH]c1ccccc21 (centres unmarked) [TCMDC-141998] | 9.363 | –

Row | SMILES | % Inhibition [%] | % Inhibition (% Inhibition) [%]
23 | COc1ccc(CN(C)CCCOc2ccc(NC(=O)c3cccc4c(=O)c5cccc(C)c5[nH]c34)cc2)cc1OC [TCMDC-131850] | 23.76 | –
24 | CC(=O)N(C)c1cccc(C(=O)Nc2ccc(-c3cccc(-c4nc5c(C)cccc5[nH]4)c3)cc2)c1 [TCMDC-137072] | -29.92 | –
25 | NC(=NCc1ccccc1)Nc1cccc(Cc2ccccc2)n1 [TCMDC-138951] | 107.9 | –
26 | COc1ccc(NC(=O)[C@H](CC(C)C)Nc2cc(C)nc(NCCc3ccccc3)n2)cc1 [TCMDC-134778] | 31.74 | –
27 | Cc1ccc(C)c(C2CCN(CCCCNC(=O)c3ccc(NC(=O)c4ccc(Cl)cc4)cc3)CC2)c1 [TCMDC-138330] | -7.9 | –
28 | CCc1cn2c3c(cc(C(=O)N[C@@H](Cc4ccccc4)[C@H](O)CN[C@@H](C)CC)cc13)N(C)S(=O)(=O)CC2 [TCMDC-135801] | 46.03 | –
29 | CCC1(CC)C(=O)N=C(N2CCCCC2)N(C)C1=O [TCMDC-124231] | 77.81 | –
30 | CC(C)Sc1nc2c(c(=O)n1CCc1ccccc1)C1(CCCC1)Cc1ccccc1-2 [TCMDC-123891] | -12.92 | –
31 | N=C(NCCCCC1CCCCC1)c1cccc(C(=N)NCCCCC2CCCCC2)n1 [TCMDC-137452] | 115.6 | –
32 | CN1CCN(c2ccnc3ccc(NC(=O)Nc4ccc(-c5ccccc5)cc4)cc23)CC1 [TCMDC-139320] | -2.633 | –
33 | COc1ccc(CCn2c(=N)c(C(=O)NCc3ccccc3)cc3c(=O)n4ccccc4nc32)cc1 [TCMDC-124472] | 34.54 | –
34 | CC(=O)Nc1nc(C(=O)Nc2ccc(-c3ccc(-c4nc5ccc(F)cc5[nH]4)cc3)cc2)cs1 [TCMDC-136779] | 1.328 | –
35 | Cc1cccc(C(=O)Nc2ccnc(N(C)C3CCN(CC(C)C)CC3)c2)c1 [TCMDC-135023] | -10.51 | –
36 | C=CCn1c(Sc2ccc(C#N)c([N+](=O)[O-])c2)nnc1-c1cccc(Cl)c1 [TCMDC-135595] | 80.55 | –
37 | O=C(NCCCNc1nc2ccccc2[nH]1)c1cccc(OC(F)(F)F)c1 [TCMDC-140754] | -24.04 | –
38 | N#Cc1ccc2nc(-c3ccccc3)[nH]c2c1 [TCMDC-137223] | 19.91 | –
39 | CCCN(CCC)c1nn2c(=O)c(C(=O)N3CCN(Cc4ccccc4)CC3)cnc2s1 [TCMDC-125272] | -5.242 | –
40 | Cc1cccc2[nH]c(-c3cccc(-c4cccc(NC(=O)C5CC(=O)Nc6ccccc65)c4)c3)nc12 (stereo not drawn) [TCMDC-137097] | 79.84 | –
41 | O=C(Nc1ccc(N2CCCCC2)c(Cl)c1)c1ncn[nH]1 [TCMDC-123528] | 3.564 | –
42 | CCCCCCCNCCNc1cc(C)nc2ccccc12 [TCMDC-137556] | 91.75 | –
43 | Nc1cccc(CNCc2ccc(-c3ccc(-c4nc5cc(C(F)(F)F)ccc5[nH]4)s3)cc2)c1.O=C(O)C(F)(F)F [TCMDC-132939] | -86.12 | –
44 | COc1ccc2ncc(F)c(CCN3CC(O)C(CNCc4nc5c(cc4Cl)OCC(=O)N5)C3)c2n1 (centres unmarked) [TCMDC-136076] | – | 36.95

Row | SMILES | % Inhibition [%] | % Inhibition (% Inhibition) [%]
45 | N#Cc1ccc2c(c1)CCN(CCC1CCC(NC(=O)/C=C/c3cnc4ccccc4c3)CC1)CC2 (stereo not drawn) [TCMDC-139662] | -42.99 | –
46 | COc1cc(Cc2cnc(N)nc2N)cc(OCCCCC2SC(=O)NC2=O)c1Br (centres unmarked) [TCMDC-137240] | 11.21 | –
47 | O=C(Nc1cccc(C(F)(F)F)c1)c1cccc(S(=O)(=O)NC2CCCN(CC3CCCCC3)C2)c1 (centres unmarked) [TCMDC-132769] | -38.48 | –
48 | O=C(c1cc(-c2cccs2)[nH]n1)N1CCN(S(=O)(=O)c2ccc(Cl)s2)CC1 [TCMDC-124701] | 26.12 | –
49 | Cc1ccc2nc(C)cc(NN=Cc3cccc(F)c3)c2c1 [TCMDC-142066] | 30.79 | –
50 | Oc1c(Cl)cc(-c2ccccc2)cc1CNC1CCCCC1 [TCMDC-137170] | -21.36 | –
51 | Cc1noc(C)c1-c1ccc2c(Nc3ccccc3C(C)(C)C)c(C(=O)NCc3ccccc3)cnc2c1.Cl [TCMDC-136366] | -19.07 | –
52 | O=C(Nc1ccc(-c2nc3ccccc3[nH]2)cc1)c1ccc(S(=O)(=O)N2CCc3ccccc32)cc1 [TCMDC-125713] | -13.88 | –
53 | Cc1nc(Nc2ccncc2)cc(-c2ccncc2)n1 [TCMDC-124589] | -12.99 | –
54 | C1=CN(Cc2ccccc2)C=CC1=C1C=Nc2ccccc21 [TCMDC-138319] | 1.652 | –
55 | COc1ccc(NC(=O)Nc2ccc(-c3ccc(-c4nc5cccc(C)c5[nH]4)s3)cc2)cc1 [TCMDC-133243] | -2.294 | –
56 | CNC(=O)c1cnc(Nc2ccc3[nH]c(=O)[nH]c3c2)nc1Nc1cccc(OC(C)C)c1 [TCMDC-141390] | -16.36 | –
57 | COc1cc(NCCCNCc2cn(Cc3cc(Br)cc(Br)c3)c3ccccc23)nc2ccccc12 [TCMDC-140677] | 108.1 | –
58 | CC(C)(C)c1ccccc1OC(=O)c1ccccc1 [TCMDC-123936] | -15.9 | –
59 | CCOc1cc(C(=O)NCCCN2CCN(c3cccc(Cl)c3)CC2)ccc1-c1nc2cc(Cl)c(F)cc2[nH]1 [TCMDC-140097] | -13.16 | –
60 | CC[C@H](NC(=O)c1c(CCCN2CCN(c3ccccc3)CC2)c(-c2ccccc2)nc2cc(O)ccc12)c1ccccc1 [TCMDC-139302] | 9.444 | –
61 | CCCCCc1ccc(NC(=O)Nc2ccc(Cn3ncc(N4CCCNCC4)c(Cl)c3=O)cc2)cc1 [TCMDC-133312] | -21.48 | –
62 | CC1(C)N=C(N)N=C(N)N1OCCSCc1cc(Cl)sc1Cl [TCMDC-131620] | 30.29 | –
63 | O=C(C1CC1)N1c2ccccc2CCc2ccccc21 [TCMDC-123880] | 17.87 | –
64 | c1ccc(CCNCc2ccc(-c3ccc(CNC4CCN(Cc5ccccc5)CC4)cc3)nc2)cc1 [TCMDC-141649] | 82.96 | –
65 | COc1ccc2ncc(F)c(C(O)CN3CCC(NCc4ccc5c(n4)NC(=O)CO5)CC3)c2c1 (centres unmarked) [TCMDC-135531] | – | 14.63
